{"source": "the supplement of paper PMC6555819", "experiment_in_all_cases": "PBM binding z-score (relative to random genomic background probes); higher = stronger binding; sequences stand for … in GC…GCGATTGACAGCGTAGAATGAAGG", "key": {"[1]": {"tested_on": "RARb homodimer (NR concentration 270 nM)", "procedure,_shortened": "(§1)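 On custom Agilent 4×180K arrays, double-stranded probes with 34-nt variable regions carried direct-repeat seeds, single-nucleotide variants, half-site ablations or random human genomic background. Ligand-free nuclear receptor dimers were applied for 1 h, and binding was read with antibodies against each partner (one per run). Binding z-scores come from regression-normalized fluorescence, with the random background probes as reference.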"}, "[2]": {"tested_on": "RARg:RXRa (NR concentration 270 nM, RXRa partner concentration 90 nM)", "procedure,_shortened": "as §1"}, "[3]": {"tested_on": "RARg homodimer (NR concentration 270 nM)", "procedure,_shortened": "as §1"}, "[4]": {"tested_on": "RXRa DBDmut IVT, anti-RXR (DBD mutation: RXRa K156A/R161A, NR concentration 90 nM)", "procedure,_shortened": "as §1"}, "[5]": {"tested_on": "RXRa homodimer (NR concentration 180 nM)", "procedure,_shortened": "as §1"}, "[6]": {"tested_on": "THRa:RXRa (NR concentration 90 nM, RXRa partner concentration 90 nM)", "procedure,_shortened": "as §1"}, "[7]": {"tested_on": "THRa homodimer (NR concentration 90 nM)", "procedure,_shortened": "as §1"}, "[8]": {"tested_on": "VDR homodimer (NR concentration 270 nM)", "procedure,_shortened": "as §1"}}}
{"sequence": "GCTCGGAGGACAAGGTCCGAGCTTTGTCCGTAGA", "values": [{"measurement": "PBM binding z-score", "setting": "[1]", "result": 0.2}, {"measurement": "PBM binding z-score", "setting": "[2]", "result": -0.185}, {"measurement": "PBM binding z-score", "setting": "[3]", "result": 0.242}, {"measurement": "PBM binding z-score", "setting": "[4]", "result": -0.26}, {"measurement": "PBM binding z-score", "setting": "[5]", "result": -0.792}, {"measurement": "PBM binding z-score", "setting": "[6]", "result": 0.554}, {"measurement": "PBM binding z-score", "setting": "[7]", "result": -0.414}, {"measurement": "PBM binding z-score", "setting": "[8]", "result": -0.775}]}
{"sequence": "GCGACTGGGGCATCAGCAGATTACCATAACTTAA", "values": [{"measurement": "PBM binding z-score", "setting": "[1]", "result": 0.257}, {"measurement": "PBM binding z-score", "setting": "[2]", "result": -0.0173}, {"measurement": "PBM binding z-score", "setting": "[3]", "result": 0.481}, {"measurement": "PBM binding z-score", "setting": "[4]", "result": 0.186}, {"measurement": "PBM binding z-score", "setting": "[5]", "result": -0.143}, {"measurement": "PBM binding z-score", "setting": "[6]", "result": -0.135}, {"measurement": "PBM binding z-score", "setting": "[7]", "result": -0.286}, {"measurement": "PBM binding z-score", "setting": "[8]", "result": -0.431}]}
{"sequence": "TCTTGTAGATCCATAGAGGTTAAGAAAGTGCGCT", "values": [{"measurement": "PBM binding z-score", "setting": "[1]", "result": 1.25}, {"measurement": "PBM binding z-score", "setting": "[2]", "result": 0.611}, {"measurement": "PBM binding z-score", "setting": "[3]", "result": 0.378}, {"measurement": "PBM binding z-score", "setting": "[4]", "result": 0.691}, {"measurement": "PBM binding z-score", "setting": "[5]", "result": 1.1}, {"measurement": "PBM binding z-score", "setting": "[6]", "result": 1.07}, {"measurement": "PBM binding z-score", "setting": "[7]", "result": -0.276}, {"measurement": "PBM binding z-score", "setting": "[8]", "result": 0.319}]}
{"sequence": "TCATATAAGTAAATGCTAGGTGAAAGTCCGATCT", "values": [{"measurement": "PBM binding z-score", "setting": "[1]", "result": 0.289}, {"measurement": "PBM binding z-score", "setting": "[2]", "result": 0.478}, {"measurement": "PBM binding z-score", "setting": "[3]", "result": 0.348}, {"measurement": "PBM binding z-score", "setting": "[4]", "result": 2}, {"measurement": "PBM binding z-score", "setting": "[5]", "result": 0.855}, {"measurement": "PBM binding z-score", "setting": "[6]", "result": 0.92}, {"measurement": "PBM binding z-score", "setting": "[7]", "result": 0.526}, {"measurement": "PBM binding z-score", "setting": "[8]", "result": 0.559}]}
{"sequence": "CAAATTAGGTCAAAGGTCAAAGTCGAGCCAACCA", "values": [{"measurement": "PBM binding z-score", "setting": "[1]", "result": 5.41}, {"measurement": "PBM binding z-score", "setting": "[2]", "result": 9.09}, {"measurement": "PBM binding z-score", "setting": "[3]", "result": 7.57}, {"measurement": "PBM binding z-score", "setting": "[4]", "result": 3.17}, {"measurement": "PBM binding z-score", "setting": "[5]", "result": 10.4}, {"measurement": "PBM binding z-score", "setting": "[6]", "result": 4.76}, {"measurement": "PBM binding z-score", "setting": "[7]", "result": 2.4}, {"measurement": "PBM binding z-score", "setting": "[8]", "result": 3.43}]}
{"sequence": "TCTGCTAGGTCAACGATGGTCGGCTAATCTGCTA", "values": [{"measurement": "PBM binding z-score", "setting": "[1]", "result": 3.13}, {"measurement": "PBM binding z-score", "setting": "[2]", "result": 3.75}, {"measurement": "PBM binding z-score", "setting": "[3]", "result": 5.24}, {"measurement": "PBM binding z-score", "setting": "[4]", "result": 0.92}, {"measurement": "PBM binding z-score", "setting": "[5]", "result": 2.64}, {"measurement": "PBM binding z-score", "setting": "[6]", "result": 2.7}, {"measurement": "PBM binding z-score", "setting": "[7]", "result": 0.478}, {"measurement": "PBM binding z-score", "setting": "[8]", "result": -0.232}]}
{"sequence": "CCTAGTTCGTCAGGAGGTCACACACCGGATATGA", "values": [{"measurement": "PBM binding z-score", "setting": "[1]", "result": 4.54}, {"measurement": "PBM binding z-score", "setting": "[2]", "result": 6.37}, {"measurement": "PBM binding z-score", "setting": "[3]", "result": 4.42}, {"measurement": "PBM binding z-score", "setting": "[4]", "result": 3.1}, {"measurement": "PBM binding z-score", "setting": "[5]", "result": 4.83}, {"measurement": "PBM binding z-score", "setting": "[6]", "result": 3.92}, {"measurement": "PBM binding z-score", "setting": "[7]", "result": 2.68}, {"measurement": "PBM binding z-score", "setting": "[8]", "result": 4.2}]}
{"sequence": "GCTCGGTGGACAAGGTCAGAGCTTTGTCCGTAGA", "values": [{"measurement": "PBM binding z-score", "setting": "[1]", "result": 2.7}, {"measurement": "PBM binding z-score", "setting": "[2]", "result": 2.44}, {"measurement": "PBM binding z-score", "setting": "[3]", "result": 2.14}, {"measurement": "PBM binding z-score", "setting": "[4]", "result": 0.246}, {"measurement": "PBM binding z-score", "setting": "[5]", "result": 1.96}, {"measurement": "PBM binding z-score", "setting": "[6]", "result": 2.48}, {"measurement": "PBM binding z-score", "setting": "[7]", "result": 1.14}, {"measurement": "PBM binding z-score", "setting": "[8]", "result": 0.24}]}
{"sequence": "ATACCAAGGTGATCGTGAGATCGTTGATACTAAC", "values": [{"measurement": "PBM binding z-score", "setting": "[1]", "result": 0.108}, {"measurement": "PBM binding z-score", "setting": "[2]", "result": 0.309}, {"measurement": "PBM binding z-score", "setting": "[3]", "result": 0.133}, {"measurement": "PBM binding z-score", "setting": "[4]", "result": 0.00637}, {"measurement": "PBM binding z-score", "setting": "[5]", "result": 0.0742}, {"measurement": "PBM binding z-score", "setting": "[6]", "result": 0.704}, {"measurement": "PBM binding z-score", "setting": "[7]", "result": 0.421}, {"measurement": "PBM binding z-score", "setting": "[8]", "result": 0.0841}]}
{"sequence": "CCTACTGGGCCATCAGGACATTGATATCAACGTT", "values": [{"measurement": "PBM binding z-score", "setting": "[1]", "result": 0.152}, {"measurement": "PBM binding z-score", "setting": "[2]", "result": 0.263}, {"measurement": "PBM binding z-score", "setting": "[3]", "result": 0.554}, {"measurement": "PBM binding z-score", "setting": "[4]", "result": -0.317}, {"measurement": "PBM binding z-score", "setting": "[5]", "result": -0.395}, {"measurement": "PBM binding z-score", "setting": "[6]", "result": 1.41}, {"measurement": "PBM binding z-score", "setting": "[7]", "result": 1.27}, {"measurement": "PBM binding z-score", "setting": "[8]", "result": 0.257}]}
{"sequence": "CCGACTGGGGCAAAGGTTACCATTCTCAGTACGA", "values": [{"measurement": "PBM binding z-score", "setting": "[1]", "result": 2.08}, {"measurement": "PBM binding z-score", "setting": "[2]", "result": 3.4}, {"measurement": "PBM binding z-score", "setting": "[3]", "result": 1.6}, {"measurement": "PBM binding z-score", "setting": "[4]", "result": 0.683}, {"measurement": "PBM binding z-score", "setting": "[5]", "result": 3.26}, {"measurement": "PBM binding z-score", "setting": "[6]", "result": 1.66}, {"measurement": "PBM binding z-score", "setting": "[7]", "result": -0.246}, {"measurement": "PBM binding z-score", "setting": "[8]", "result": -0.419}]}
{"sequence": "ATATGTAGGTTATGGGGTCATTCAGTTTGCGCAT", "values": [{"measurement": "PBM binding z-score", "setting": "[1]", "result": 4.16}, {"measurement": "PBM binding z-score", "setting": "[2]", "result": 5.29}, {"measurement": "PBM binding z-score", "setting": "[3]", "result": 3.67}, {"measurement": "PBM binding z-score", "setting": "[4]", "result": 2.9}, {"measurement": "PBM binding z-score", "setting": "[5]", "result": 6.67}, {"measurement": "PBM binding z-score", "setting": "[6]", "result": 4.35}, {"measurement": "PBM binding z-score", "setting": "[7]", "result": 4.19}, {"measurement": "PBM binding z-score", "setting": "[8]", "result": 7.28}]}
{"sequence": "TCATATAGGTAAAAGGTGAAAGTAGGTGTGGTAA", "values": [{"measurement": "PBM binding z-score", "setting": "[1]", "result": 2.04}, {"measurement": "PBM binding z-score", "setting": "[2]", "result": 2.13}, {"measurement": "PBM binding z-score", "setting": "[3]", "result": 1.16}, {"measurement": "PBM binding z-score", "setting": "[4]", "result": 2.18}, {"measurement": "PBM binding z-score", "setting": "[5]", "result": 3.34}, {"measurement": "PBM binding z-score", "setting": "[6]", "result": 2.19}, {"measurement": "PBM binding z-score", "setting": "[7]", "result": 0.852}, {"measurement": "PBM binding z-score", "setting": "[8]", "result": 0.549}]}
{"sequence": "TCTTGTAAATCAACAGGAGGTTAAGAAAGATCGA", "values": [{"measurement": "PBM binding z-score", "setting": "[1]", "result": 0.787}, {"measurement": "PBM binding z-score", "setting": "[2]", "result": 0.681}, {"measurement": "PBM binding z-score", "setting": "[3]", "result": 0.518}, {"measurement": "PBM binding z-score", "setting": "[4]", "result": 1.04}, {"measurement": "PBM binding z-score", "setting": "[5]", "result": 1.11}, {"measurement": "PBM binding z-score", "setting": "[6]", "result": 0.911}, {"measurement": "PBM binding z-score", "setting": "[7]", "result": -0.242}, {"measurement": "PBM binding z-score", "setting": "[8]", "result": 0.513}]}
